{"source": "PubChem BioAssay (NCATS)", "note": "Results filed as inconclusive are left out. Entries that show only a call come without a potency. The source holds several records for some structures; these can differ, active in one and inactive in another. Calls of active or inactive are those of the source. The call rests on the fitted dose curve; in most records, active means well fitted inhibition curve with a large enough effect; inconclusive means small, poorly fitted or top-dose-only effect; inactive means flat fitted curve, though single readings scatter. Potency means the concentration at half of the fitted maximal effect."}
{"target": "Glutathione peroxidase 1 (Homo sapiens) (UniProt P07203)", "sequence (P07203 whole entry, looked up)": "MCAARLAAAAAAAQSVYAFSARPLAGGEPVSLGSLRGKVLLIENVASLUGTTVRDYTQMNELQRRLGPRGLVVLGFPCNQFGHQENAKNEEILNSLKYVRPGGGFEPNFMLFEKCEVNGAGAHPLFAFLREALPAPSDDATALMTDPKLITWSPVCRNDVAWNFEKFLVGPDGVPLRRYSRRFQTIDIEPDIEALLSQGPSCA", "assay": "Primary qHTS Assay for Inhibitors of Recombinant Selenoprotein Glutathione Peroxidase 1 (GPX1) (AID 1845191); further: nearly all actives have a fitted effect of over 65% in size", "settings": "recombinant GPX1, GR-coupled NADPH fluorescence, 15 min; series mostly up to 48.8 µM; activity, negative = inhibition: at the top concentration", "text": "Assay Provider: Elias S.J. Arner MD PhD.\nDepartment of Medical Biochemistry and Biophysics\nKarolinska Institutet, Solna, Stockholm, Sweden\nSelenoprotein glutathione peroxidases (GPX), like the ubiquitously expressed GPX1 and the ferroptosis modulator GPX4, enact their antioxidant activities by reducing hydroperoxides using glutathione. […] GPX1 and GPX4 inhibitors have thus shown promise as anti-cancer agents. Existing inhibitors are often promiscuous, or modulate GPX activity only indirectly, so novel direct inhibitors identified through screening against GPX1 and GPX4 could be valuable. Here, we developed optimized glutathione reductase (GR)-coupled GPX assays for the biochemical high-throughput screen (HTS) of almost 12,000 compounds with known mechanisms of action. Initial hits were triaged using a GR counter-screen, assessed for isoform specificity using a separate GPX2 assay, and were assessed for general selenocysteine-targeting activity using a thioredoxin reductase (TXNRD1) assay. With this suite of assays, we identified novel GPX1/GPX2- and GPX4-specific inhibitors and can here present a validated pipeline for future discovery research for selenoprotein-targeting agents.\nSEQUENCE No. (e.g., 1, 2, 3, etc.); […] (e.g., Cells, Incubation, Reagent, etc.); VALUE; DESCRIPTION.\n1; Reagent 1; 3 uL; GPx1 enzyme or no enzyme control in 1536-well, black, solid Greiner assay plate.\n2; Compound; 25 nL; Kalypsis pin tool (Wako USA) equipped with a 1536-well pin head.\n3; Incubation; 30 min; room temperature.\n4; Reagent 2; 1 uL; 10 nM GPX1, 1 mM GSH, 0.5 mM CHP, 0.5 mM NADPH, 100 nM GR, 0.01% BSA substrate\n5; Detection; Fluorescence; ViewLux microplate reader, excitation 340 nm and emission 450 nm.\n6; Incubation; 15 min; room temperature.\n7; Detection; Fluorescence; ViewLux microplate reader, excitation 340 nm and emission 450 nm.\nNOTES (numbers refer to Sequence numbers above)\n1. 3 uL of 16.66 nM GPX1 and 0.016% BSA in assay buffer (50 mM Tris-HCl, 2 mM EDTA (pH 7.5), 150 mM NaCl) was added to columns 3-48 of 1536-well assay plates using a BioRAPTR Flying Reagent Dispenser (Let's Go Robotics (LGR), Carlsbad, CA). A no-enzyme control (0.01% BSA in TES assay buffer) was added to columns 1-2.\n2. 25 nL of test compounds and DMSO controls were added to each well with a pin tool (Kalypsys).\n3. The assay plates were incubated for 30 minutes at room temperature.\n4. 1 uL of master mix (500 nM glutathione reductase (GR), 5 mM reduced glutathione (GSH), 2.5 mM NADPH in assay buffer) was added. 1 uL of cumene hydroperoxide (CHP) ([2.5 mM] in 50% EtOH) was then added within 5 minutes to initiate the reaction. Final concentrations were: 10 nM GPX1, 1 mM GSH, 0.5 mM CHP, 0.5 mM NADPH, 100 nM GR, 0.01% BSA.\n5. Initial fluorescence readout (t=0) at 340/450 nm was measured using a ViewLux multimodal detector (PerkinElmer, Waltham, MA).\n7. Endpoint fluorescence readout (t=15) at 340/450 nm was measured 15 min after room temperature incubation."}
{"molecule": "O=C(Nc1cc(Cl)cc2c1[nH]c1cnccc12)c1cccnc1", "outcome": "inactive [at 27.7 µM]"}
{"molecule": "CCc1ccc(OCc2ccccc2C(=O)Nc2ccc3nc(C)cc(N)c3c2)cc1", "outcome": "inactive"}
{"molecule": "c1cc(-c2sc(-c3ccncc3)c(-c3ccncc3)c2-c2ccncc2)ccn1", "outcome": "inactive"}
{"molecule": "CCN1CCC[C@H]1CNC(=O)c1cc(S(N)(=O)=O)ccc1OC", "Potency": "inactive"}
{"molecule": "C[C@]12CCC3c4ccc(O)cc4CCC3C1CCC2=O", "note": "(stereo not given in full)", "outcome": "inactive"}
{"molecule": "CC(C)C(=O)Oc1ccc(CO)cc1[C@H](CCN(C(C)C)C(C)C)c1ccccc1", "Potency": "inactive"}
{"molecule": "CC(=O)N[C@@H](CS)C(=O)O", "Potency": "inactive"}
{"molecule": "COc1cc2ncnc(-n3nc(-c4ccccn4)nc3N)c2cc1OC", "Potency": "inactive"}
{"molecule": "COc1ccc2c(Oc3ccc(NC(=O)c4c(C)n(CC(C)(C)O)n(-c5ccccc5)c4=O)nc3)ccnc2c1", "Potency": "inactive"}
{"molecule": "CCCCCCCCCCCC1=C(O)C(=O)C=C(O)C1=O", "outcome": "inactive"}
{"molecule": "CC1CCC(C(=O)N(c2cc(C#CC(C)(C)C)sc2C(=O)O)C2CCC(O)CC2)CC1", "note": "(stereo not given)", "Potency": "inactive"}
{"molecule": "O=C(Nc1ccccc1Br)N[C@@H]1CCN(c2ccc(C(F)(F)F)cn2)C1", "Potency": "inactive"}
{"molecule": "O=c1cc(CN2CCOCC2)occ1OCCCCCSc1ccnc2cc(C(F)(F)F)ccc12", "Potency": "inactive"}
{"molecule": "CC1(C)CCC2=C(O1)c1ccccc1C(=O)C2=O", "Potency": "16.3 µM (active) and inactive"}
{"molecule": "O=C(O)c1c(Cl)c(Cl)c(Cl)c(Cl)c1-c1c2cc(I)c(=O)c(I)c-2oc2c(I)c(O)c(I)cc12", "outcome": "inactive"}
{"molecule": "O=C(NOCC(O)CO)c1cc(Br)c(F)c(F)c1Nc1ccc(I)cc1F", "note": "(stereo not given)", "outcome": "inactive"}
{"molecule": "CCCCC1C(=O)N(c2ccccc2)N(c2ccccc2)C1=O", "activity, negative = inhibition": "-18% (inactive)"}
{"molecule": "Cc1ccc(C(=O)Nc2cccc(C(F)(F)F)c2)cc1Nc1nc(-c2cccnc2)nc2c1cnn2C", "outcome": "inactive"}
{"molecule": "CC(=O)CCCCn1c(=O)c2c(ncn2C)n(C)c1=O", "Potency": "inactive"}
{"molecule": "COc1ccc(Cc2ccc(NC(N)=O)cc2)cc1-c1cccc(Cl)c1", "activity, negative = inhibition": "-0.422% (inactive)"}
{"molecule": "CCn1c(C(=O)N(C2CC2)C2CC2)cc2c3c(ncn3C)c(Nc3cc(C)n(C)n3)nc21", "Potency": "inactive"}
{"molecule": "COc1cc2c(cc1OC)CN(CCc1ccc(NC(=O)c3cc(OC)c(OC)cc3NC(=O)c3cnc4ccccc4c3)cc1)CC2", "Potency": "inactive"}
{"molecule": "CC1(C)Cc2c(sc(NC(=S)NC(=O)c3ccccc3)c2C(=O)O)CO1", "outcome": "inactive"}
{"molecule": "CNC1CCC(N(Cc2cccc(-c3ccncc3)c2)C(=O)c2sc3c(F)ccc(F)c3c2Cl)CC1", "note": "(stereo not given)", "Potency": "inactive"}
{"molecule": "C[C@H](NC(=O)C(=O)Nc1ccccc1C(C)(C)C)C(=O)N[C@@H](CC(=O)O)C(=O)COc1c(F)c(F)cc(F)c1F", "outcome": "inactive"}
{"molecule": "N#C[C@H]1C[C@H]2C[C@@H]2N1C(=O)[C@@H](N)C12CC3CC(CC(O)(C3)C1)C2", "activity, negative = inhibition": "-0.325% (inactive)"}
{"molecule": "CN(C)Cc1ccc(-c2nc3cccc4c3n2CCNC4=O)cc1", "outcome": "inactive"}
{"molecule": "O=C1C[C@@H](c2ccc(O)cc2)Oc2cc(O)cc(O)c21", "activity, negative = inhibition": "-5.3% (inactive)"}
{"molecule": "CC[C@]1(O)C[C@@H]2CN(CCc3c([nH]c4ccccc34)[C@@](C(=O)OC)(c3cc4c(cc3OC)N(C)[C@H]3[C@@](O)(C(=O)OC)[C@H](OC(C)=O)[C@]5(CC)C=CCN6CC[C@]43[C@@H]65)C2)C1", "activity, negative = inhibition": "4.83% (inactive)"}
{"molecule": "O=C(NCc1ccncc1)C12C[C@H]3C[C@@H](C1)CC(c1ccc(Cl)cc1)(C3)C2", "activity, negative = inhibition": "1.4% (inactive)"}
{"molecule": "CC(=O)Nc1ccc([C@H](C)C(=O)Nc2ncc(C(C)C)s2)cc1", "outcome": "inactive"}
{"molecule": "COc1ccc(-c2coc3cc(O)cc(O)c3c2=O)cc1", "activity, negative = inhibition": "-5.96% (inactive)"}
{"molecule": "COc1ccc2c(Oc3ccc(NC(=O)c4c(C)n(CC(C)(C)O)n(-c5ccccc5)c4=O)cc3F)ccnc2c1", "outcome": "inactive"}
{"molecule": "COc1cccc([C@@H](C)NCCCc2ccccc2Cl)c1", "outcome": "inactive"}
{"molecule": "Cn1c(N2CCCCS2(=O)=O)nc(C(=O)NCc2ccc(F)cc2)c(O)c1=O", "activity, negative = inhibition": "-2.23% (inactive)"}
{"molecule": "O=C(O)CCC1CCC(c2cc(F)ccc2F)(S(=O)(=O)c2ccc(Cl)cc2)CC1", "note": "(stereo not given)", "outcome": "inactive"}
{"molecule": "O=C1NCC2(CCN(CCc3ccccc3)CC2)O1", "activity, negative = inhibition": "-24.5% (inactive)"}
{"molecule": "Oc1ccc(C2CCN(c3ccnc4ccccc34)CC2)cc1O", "outcome": "inactive"}
{"molecule": "c1ccc2c(-c3cnn4cc(-c5ccc(N6CCNCC6)cc5)cnc34)ccnc2c1", "activity, negative = inhibition": "-1.23% (inactive)"}
{"molecule": "CC(C)OC(=O)C(C)(C)Oc1ccc(C(=O)c2ccc(Cl)cc2)cc1", "Potency": "inactive"}
